# High-throughput results as filed in PubChem BioAssay.
# Most compounds without a hit are left out; they make up all but 19% or so of the library.
# TDP1 cell CPT: qHTS for Inhibitors of human tyrosyl-DNA phosphodiesterase 1 (TDP1): qHTS in cells in presence of CPT. Potency, µM (top dose mostly 46.2 µM), for the others: at the top dose activity change, negative = growth inhibition, actives largely listed as inhibitors. chicken DT40 Tdp1-/-;hTDP1 cells + 20 nM CPT, ATP luminescence, 48 h. hit rate 12% among 420,000; also: potency is read from the fitted curve at half-maximal effect; % is scaled to controls: 0 for no effect and ±100 for the full control effect; nearly all actives have a fitted effect of over 55% in size
#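 Chicken DT40 Tdp1-/- cells complemented with human TDP1, 400 cells/well, exposed to compounds plus 20 nM camptothecin for at least 48 h at 37 C; viability read as ATP content by CellTiter-Glo luminescence.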
# TDP1 block: qHTS Assay for Inhibitors of Tyrosyl-DNA Phosphodiesterase (TDP1); Tyrosyl-DNA phosphodiesterase 1 (Homo sapiens), Q9NUW8; recombinant TDP1, AlphaScreen DNA substrate cleavage; Potency, µM (doses to about 130 µM), inactives show top-dose activity change, negative = inhibition, most hits filed as inhibitors; hit rate 0.28% among 350,000; also: potency is read from the fitted curve at half-maximal effect; % is scaled to controls: 0 for no effect and ±100 for the full control effect; nearly all actives have a fitted effect of over 40% in size
# Target sequence (Q9NUW8 whole entry, looked up): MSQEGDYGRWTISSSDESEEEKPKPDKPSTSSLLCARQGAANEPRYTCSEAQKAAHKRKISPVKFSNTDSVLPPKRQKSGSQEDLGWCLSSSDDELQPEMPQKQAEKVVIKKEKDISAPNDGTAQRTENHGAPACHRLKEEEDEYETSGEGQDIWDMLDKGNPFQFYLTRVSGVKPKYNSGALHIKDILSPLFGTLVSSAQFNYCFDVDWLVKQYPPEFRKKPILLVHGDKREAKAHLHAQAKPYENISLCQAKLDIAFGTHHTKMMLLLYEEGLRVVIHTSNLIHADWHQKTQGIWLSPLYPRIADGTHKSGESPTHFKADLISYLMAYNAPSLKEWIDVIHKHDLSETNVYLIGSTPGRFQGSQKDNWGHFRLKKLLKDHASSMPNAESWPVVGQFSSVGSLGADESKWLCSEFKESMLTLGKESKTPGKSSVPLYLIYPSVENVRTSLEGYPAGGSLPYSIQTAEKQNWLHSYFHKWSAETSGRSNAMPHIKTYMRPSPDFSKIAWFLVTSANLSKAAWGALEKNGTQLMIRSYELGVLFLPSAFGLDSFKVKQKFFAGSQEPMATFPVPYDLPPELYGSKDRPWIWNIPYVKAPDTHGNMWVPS
#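 Recombinant E. coli-expressed Tdp1 (1 nM) preincubated with compound 15 min at RT, then 5'-biotin/3'-phosphotyrosine-FITC DNA substrate (15 nM) added for 5 min. AlphaScreen beads (10 ug/ml) added, 10 min RT; tyrosine-FITC cleavage read as signal loss.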
# IL-1B inflam inh: qHTS for Inhibitors of Inflammasome Signaling: IL-1-beta AlphaLISA Primary Screen; THP-1 LPS/ATP IL-1B secretion, AlphaLISA, 16 h; stronger effect = lower value; activity change, % at 57.5 µM; hit rate 4.7% among 360,000; in the data active = activity change below about -50%; inconclusive = mostly about -30% to -49%; also: % is scaled to controls: 0 for no effect and ±100 for the full control effect
#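 Secreted IL-1B measured by AlphaLISA bead assay after 16 h compound exposure of THP-1 cells; compounds (final up to 57.5 uM) added 1 h before LPS (250 ng/mL) and ATP (1.25 mM) stimulation; lower signal means less secretion.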
# TDP1 cell noCPT: qHTS for Inhibitors of human tyrosyl-DNA phosphodiesterase 1 (TDP1): qHTS in cells in absence of CPT. DT40 Tdp1-/- hTDP1 cells, no CPT, ATP luminescence, 48 h. Potency, µM (titrated, usually from 46.2 µM), without a hit: top-dose activity change, negative = growth inhibition, usual class: inhibitors. hit rate 15% among 420,000. AID 686978, 2013; also: potency is read from the fitted curve at half-maximal effect; % is scaled to controls: 0 for no effect and ±100 for the full control effect; nearly all actives have a fitted effect of over 55% in size
#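 Camptothecin absent (DMSO only). Human TDP1-complemented DT40 knockout cells, 400 cells/well, 37 °C for minimum 48 hr; ATP measured via CellTiter-Glo, 30 min dark incubation, luminescence.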
# TGFb inhibitor: qHTS for Inhibitors of TGF-b; HepG2 CAGA-GFP TGF-b/SMAD3 reporter, GFP fluorescence, 18 h; TGF-beta stimulated, 500 pg/mL final; Potency, µM (top dose mostly 46.1 µM), for the others: top-dose activity, negative = inhibition, actives largely listed as inhibitors; hit rate 1.2% among 410,000; AID 588855, 2011; also: potency is read from the fitted curve at half-maximal effect; % is scaled to controls: 0 for no effect and ±100 for the full control effect; nearly all actives have a fitted effect of over 65% in size
#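 GFP signal (ex488/em500-530) from TGF-beta-stimulated HEPG2 CAGA-GFP cells, 500 pg/mL final, 18 h at 37 degrees C in DMEM plus 1% FBS, normalized to unstimulated and DMSO-stimulated controls.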
# HepG2 viability: qHTS for Inhibitors of TGF-b: Cytotox Counterscreen; Potency, µM (top dose mostly 46.1 µM), inactives show at the top dose activity change, negative = cytotoxicity, usual class: cytotoxic; AID 588856, 2011; HepG2 CAGA-GFP viability, ATP luminescence, 18 h; hit rate 0.76% among 410,000; also: potency is read from the fitted curve at half-maximal effect
#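 CellTiter-Glo luminescence gave cytotoxicity after 18 hours at 37 degrees C. The cells were HepG2 CAGA-GFP in 1% FBS DMEM, stimulated with 500 pg/mL TGF-beta after compound addition. %Activity was normalised to no-cell wells (complete cell-killing) and DMSO (no toxicity), and curves were fitted and classified.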
# Active calls of the source: *; ? = inconclusive; / = no result shown; [ ] = another dose, or the depositor's remark. Unless noted, calls follow the shape of the dose curve; as a rule, active = well fitted curve in the direction sought with a large enough effect; inconclusive = small, poorly fitted or top-dose-only effect, or another doubt; inactive = no such curve, though single readings can be large; an effect the other way counts as inactive or inconclusive.
SMILES,TDP1 cell CPT,TDP1 block,IL-1B inflam inh,TDP1 cell noCPT,TGFb inhibitor,HepG2 viability
CCOc1ccc(C(C)=O)cc1COC(=O)c1cc([N+](=O)[O-])ccc1N1CCOCC1,23µM*,8%,14,?,16%,1%
CCc1ccc(NC(=O)CSc2nc(=O)n(CCCN3CCOCC3)c3c2CCCC3)cc1,-19%,1%,?,-22%,-3%,-16%
Cc1ccc(C(=O)c2oc3ccc(Cl)cc3c2NC(=O)CN2CCN(C)CC2)cc1,?,7%,-57*,21µM*,?,-167%
O=S(=O)(N1CCOCC1)N1CCOCC1,2%,/,10,25%,10%,13%
CCOC(=O)c1sc2nc(CC(=O)OC)nc(NCc3ccc(F)cc3)c2c1C,18µM*,0%,-5,16µM*,16%,-16%
CC(C)C(C)C,/,-12%,/,/,/,/
CCc1ccc(-c2nn(CC(=O)Nc3ccccc3C)c3c2cnc2ccc(C)cc23)cc1,-1%,3%,/,14%,2%,-1%
Cc1[nH]ccc2cc3nc4ccccc4c3cc12,5.2µM*,/,-58*,3.7µM*,?,-74%
Cc1cccc(CNC(=O)CN2C(=O)CCn3nc(-c4cn(C)c5ccccc45)cc32)c1,?,8%,/,?,?,0%
O=C(NCC(c1ccco1)N1CCc2ccccc21)c1ccccc1F (stereo not drawn),-30%,2%[0.505 µM],-16,?,-1%,10%
C=C1Cc2c(Cl)cc3[nH]c4c5c3c2[C@@]2(O)[C@@H]1C[C@@H]2C(C)(C)O[C@H]5[C@@H]1CC[C@@]2(O)[C@@]35O[C@@H]3[C@@H](O)[C@@H](C(=O)O)O[C@H]5CC[C@]2(C)[C@@]41C,5.8µM*,10%,/,4.1µM*,/,/
CCCS(=O)(=O)N1CCN(Cc2c[nH]c3ccccc23)CC1,?,0%,17,?,-7%,-14%
CCc1ccc(NCc2ccc(OC)c(Cn3ccnc3)c2)cc1,?,/,0,?,?,-36%
Cc1ccc2nc(CN3CCN(C(=O)Nc4cccc(C)c4C)CC3)oc2c1,?,-1%,/,-4%,?,-12%
CCc1ccc(-n2nc3ccc(NC(=O)c4ccc(C#N)cc4F)cc3n2)cc1,/,-3%,/,/,4%,3%
Cc1ccccc1NC(=O)C1CCCN(S(=O)(=O)c2cccc3cccnc23)C1 (stereo not drawn),?,10%,18,?,2%,9%
O=C1CN(C(=O)c2ccc(S(=O)(=O)N3CCCC3)cc2)C(c2ccccc2)c2cc(Br)ccc2N1 (stereo not drawn),15µM*,3%,/,?,?,-29%
NC(=O)CSc1cn(Cc2ccccc2)c2ccccc12,?,1%,-65*,?,-6%,2%
COc1cc(/C=N/NC(=O)c2ccc3ccccc3c2)ccc1Oc1ccc([N+](=O)[O-])cn1,?,2%,-29,?,11%,-3%
CCOc1ccc(NS(=O)(=O)c2cnc(Cl)c(Cl)c2)cc1,?,0%,-99*,?,?,-12%
COC(=O)c1c(-c2ccc(Cl)cc2)noc1N1CCN(c2cccc(C(F)(F)F)c2)CC1,15µM*,-3%,/,23µM*,0%,2%
CCOc1ccccc1NC(=O)C1CCCCN1S(=O)(=O)c1ccccc1 (stereo not drawn),?,-4%[56.1 µM],-5,21µM*,0%,5%
CN(C)CCCNc1oc(-c2ccc(Cl)cc2)nc1S(=O)(=O)c1ccccc1,15µM*,5%,-8,16µM*,?,-81%
CCN(Cc1ccccc1)C1CCN(Cc2ccccc2)CC1,-3%,6%,?,6%,7%,2%
CC(NC1CCCCC1)C(=O)NN=C(c1ccccc1)c1ccccc1 (stereo not drawn),?,/,-63*,?,5%,-17%
SMILES,TDP1 cell CPT,TDP1 block,IL-1B inflam inh,TDP1 cell noCPT,TGFb inhibitor,HepG2 viability
Cc1cccc(CSC2=NCCN2S(=O)(=O)c2ccc(F)cc2)c1,16µM*,-7%[56.1 µM],-10,?,-28%,13%
COc1cc(OC)c(OC)cc1/C=C/c1nc2cc3ccccc3cc2c(=O)n1-c1ccccc1Br,?,10%,/,?,14%,5%
Cc1ccc(-c2nc3ccc(Cl)cn3c2Cc2cccc(F)c2)cc1,21µM*,/,-14,?,-11%,-11%
CCOc1ccc(CCNc2ncnc3onc(-c4ccc(F)cc4)c23)cc1OCC,?,4%,/,23µM*,-17%,-26%
NC(=O)CN1CCN(c2ccccc2F)CC1,7%,3%,-11,-13%,4%,-34%
C/C=C/C1Oc2ccc(OC)cc2N2C(=O)C(C)C(OCOC)C12 (stereo not drawn),/,8%[21 µM],/,/,/,/
CCOC(=O)N/N=C1/C[C@@H](O)[C@@H](O)[C@@H]2[C@@H]3C(=O)N(c4cccc(Oc5ccccc5)c4)C(=O)[C@H]3CC[C@@H]12,/,4%[21 µM],/,/,/,/
Cc1cc(C)n(-c2nc3ccccc3c(=O)n2OCC(=O)N(C)C)n1,8%,-3%,-2,-22%,-11%,-2%
CCCC(=O)N1CCN(c2nc3ccccc3s2)CC1,?,0%,8,-30%,-7%,-23%
COc1ccccc1CNC(=O)c1cnc(N(C)C)nc1,?,-6%,/,?,-3%,4%
N#C/C(=C(/O)COC(=O)c1cccnc1Cl)c1nc2ccccc2[nH]1,18µM*,5%,59,23µM*,2%,-14%
